From PubChem BioAssay (NCI)
The panel holds about 79,000 compounds, 15% with a hit somewhere; the sample as a whole holds those more often. A number with no mark means an inactive call. Active and inactive are the calls of the source. Rule as the data show it: active = growth inhibition above about 70%; inactive = the rest.

Test: NCI Yeast Anticancer Drug Screen. Data for the sgs1 strain (AID 173);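 also: 0% = growth of vehicle-only control cultures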
Settings: S. cerevisiae sgs1 mutant, at 3.7 µM, active compounds read high
Outline: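 Vehicle-treated cultures served as reference for growth inhibition of a yeast strain altered in DNA damage repair or cell cycle control after compound exposure.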
With `S=C(S)NN1CCOCC1` the growth inhibition was 47%. `COC(=O)C1=C(C)NC(C)=C(C(=O)OCCCN2CCC(c3ccccc3)(c3ccccc3)CC2)C1c1cccc([N+](=O)[O-])c1` (stereo not drawn) gave a growth inhibition of 23%. `c1ccc2c(c1)Oc1cccc3cccc-2c13` showed a growth inhibition of 13%. In the case of `CN(C)CCOc1ccc2c(c1)C/C(=C/c1ncc([N+](=O)[O-])n1C)C2=O`, the growth inhibition is reported as 52%. With `Clc1ccccc1C1OC1c1ccccc1Cl` (stereo not drawn) the growth inhibition was -72%. `O=[N+]([O-])c1cc(CCl)ccc1CCl` gave a growth inhibition of 28%. Work on `O=C1C=CC(=O)c2c(O)c(Nc3ccc(OC(F)(F)F)cc3)c(Cl)c(O)c21` yielded a growth inhibition of 32%. In the case of `S=c1[nH]nc(Nc2ccc(Cl)cc2)s1`, the growth inhibition is reported as -7%. Work on `Cn1ccnc1Oc1ccc(Cl)cc1` yielded a growth inhibition of -5%. Compound `O=C1c2ccccc2-c2nc3ccccc3nc21` has a growth inhibition of -57%. Compound `CCCCCCCCCCCCCCCCCCNC` has a growth inhibition of -27%. For `Oc1ccc(NCn2c(=S)sc3ccccc32)cc1`, the growth inhibition was 5%. Compound `O=C1C2CC[C@@H]3C(=O)C(Cl)(Cl)[C@@H]3CCC2C1(Cl)Cl` (stereo partly drawn) has a growth inhibition of 20%. Work on `CC[n+]1ccc2c(C)c3[nH]c4ccc(O)cc4c3c(C)c2c1` yielded a growth inhibition of 38%. For `Cc1ccc(-n2cc(-c3ccc(Cl)cc3)c(C#N)c2N)cc1`, the growth inhibition was 0%. `CC(=O)[O][Bi]([c]1ccccc1)[c]1ccccc1` showed a growth inhibition of 30%. With `CC1=C(SCCO)C(=O)c2ccccc2C1=O` the growth inhibition was -2%. `C/C(=N\O)C1CC2C=C(C#N)C1N(Cc1ccccc1)C2` (stereo not drawn) gave a growth inhibition of 1%. With `Nc1nc(-c2cccnc2)cc(-c2cc(-c3cccnc3)nc(N)n2)n1` the growth inhibition was -4%. For `CC(C)=CC(=O)O[C@@H]1CC(C)(C)CC2C3=CCC4[C@]56CC[C@](O)(OC5)C(C)(C)C6CC[C@@]4(C)C3(C)CC[C@]21C(=O)O` (stereo partly drawn), the growth inhibition was 46%. `CCC(C)COC(=O)c1ccc(N=Cc2ccc(C=Nc3ccc(C(=O)OCC(C)CC)cc3)cc2)cc1` (stereo not drawn) gave a growth inhibition of -2%. For `Oc1cccc2c(Cl)ccnc12`, the growth inhibition was 99% (active). For `O=C(O)c1cccc(-c2c3ccc(=O)cc-3oc3cc(O)ccc23)c1`, the growth inhibition was 35%. With `CN(CCc1ccccn1)c1ccc2c(c1)Cc1ccccc1-2` the growth inhibition was 71% (active). Work on `Cc1cc(S(=O)(=O)/N=C(/NN)NNc2cccc(C(F)(F)F)n2)c(S)cc1Cl` yielded a growth inhibition of 1%. `Nc1ccccc1CC(O)C(=O)O` (stereo not drawn) gave a growth inhibition of 1%. With `O=C(O)C1CCCCC1c1c2ccc(=O)c(O)c-2oc2c(O)c(O)ccc12` (stereo not drawn) the growth inhibition was -20%. Compound `Cc1ccc2ccc(O)cc2c1` has a growth inhibition of -14%. `COC(=O)c1ccc(NCC2=CC(=O)C=CC2=O)cc1O` gave a growth inhibition of 30%. With `C(CCSC1=NCCN1)CSC1=NCCN1` (tested in a mixture with another compound) the growth inhibition was 35%. With `N#Cc1c(N)[nH]c2ccc(Sc3ccccc3)cc12` the growth inhibition was 5%. For `CCNc1nnc(CSc2nc(-c3ccccc3)c(-c3ccccc3)[nH]2)s1`, the growth inhibition was 18%. With `CC[C@@]1(O)C(=O)OCc2c1cc1n(c2=O)Cc2cc3c(N)cccc3nc2-1` the growth inhibition was -2%.
